Sampled rows, rich in hits. Any-hit rate of the full collection: about 3.5%.
Pf apPOL inh – Pf-apPOL DNA polymerase inhibition | inhibition, % at 10 µM | Recombinant Pf-apPOL, molecular beacon fluorescence, 1.5 h | AID 1794808 | actives 0.25% (n = 210,000)
mHTT-CaM PPI inh – inhibitors of human mutant huntingtin-calmodulin interaction; AlphaScreen His-mHTT/GST-CaM binding, luminescence; inhibition, % at 15 µM; actives 3.6% (n = 190,000); AID 1671202;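 note: 0% = both proteins with DMSO and 100% = one protein alone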
An asterisk follows results filed as active; / = no result shown; + = active, no number. Cut-off read from the data, not from the text of the source: active = inhibition above about 50%; inactive = the rest.

SMILES	Pf apPOL inh	mHTT-CaM PPI inh
O=C(NCCN1CCOCC1)C1CN(S(=O)(=O)c2cccnc2)CC12CCCCC2 (stereo unspecified)	-1.2	-11.1
Cc1ccc(C(=O)N2CCC3(C2)NCc2ccccc2NC3=NC2CCCC2)cn1 (stereo unspecified)	-2.1	-0.3
CC(C)C1C(=O)N(Cc2cn(Cc3ccco3)nn2)CCS(=O)(=O)N1Cc1ccc(-c2ccncc2)cc1 (stereo unspecified)	-0.1	23.0
O=C(NCC1CCCO1)c1ccn2c(-c3ccc(F)cc3)nnc2c1 (stereo unspecified)	-0.4	0.5
COC(=O)CNC(=O)N1CCC2(CC1)Nc1ccccc1-n1cccc12	-0.1	46.8
CCCCN(C)CCCNC(=O)CN1C(=O)/C(=C/c2cccc(Cl)c2)Sc2ccccc21	1.2	98.0*
CC1Cc2c(NC(=O)c3ccc(Br)o3)nn(C)c2NC1=O (stereo unspecified)	-0.1	52.5*
O=C(Cc1ccc(F)cc1)Nc1nc(-c2ccccn2)cs1	-8.2	85.1*
CCOC(=O)C1CCN(CC(O)COc2ccc(C34CC5CC(CC(C5)C3)C4)cc2)CC1 (stereo unspecified)	-2.4	30.4
COc1cccc(/C=C2\N=C(c3cccc(OC)c3)OC2=O)c1	0.0	2.0
COc1cccc2cc(-c3nnc(-c4cccc(F)c4)o3)c(=O)oc12	-1.9	4.0
Cc1cccnc1NS(=O)(=O)c1ccc2[nH]c3c(c2c1)CCCC3	-5.5	11.6
Nc1nnc(-c2ccc(Br)o2)s1	/	1.7
CC(C)c1cc(C(=O)Nc2ccc(F)cc2F)nc2ccnn12	1.5	-22.9
CCCCSc1nnc2n1CCN2c1ccc(F)cc1	-3.6	-4.9
COc1ccc(CNc2ccc3[nH]ncc3c2)cc1C	12.1	64.8*
O=C(CC1CCCC1)N1CCC(O)(c2ccccc2)C(N2CCCC2)C1 (stereo unspecified)	0.7	76.9*
CCOc1ccc(C2=CSC3=NCCN23)cc1	-3.7	13.4
O=C(C1CCN(c2ccc3ccccc3c2)C1=O)N1CCN(Cc2ccccc2)CC1 (stereo unspecified)	-1.1	54.1*
COc1cccc(CNCc2ccccc2F)c1OC	-3.8	-2.4
OCCCn1c(-c2ccc(F)cc2)csc1=Nc1ccc(Cl)cc1	-3.8	87.0*
COc1cc2c(cc1OC)C(C(=O)NCCc1cccc(C)c1)C1c3ccccc3CCN1C2=O (stereo unspecified)	-1.4	89.0*
COc1ccc(C(O)c2nc3ccccc3n2C(C)C)cc1OC (stereo unspecified)	2.2	1.0
CC(=O)NC1=NN(C(C)=O)C(c2ccc(OCc3ccccc3)c(OCc3ccccc3)c2)S1 (stereo unspecified)	-0.4	38.0
COc1ccc(OC)c(Nc2ncc3c(n2)CCN(Cc2ccc(OC)cc2OC)C3)c1	-3.0	90.8*
SMILES	Pf apPOL inh	mHTT-CaM PPI inh
O=C(c1nn2c(c1Cl)NC(c1cccs1)CC2C(F)(F)F)N1CCc2ccccc2C1 (stereo unspecified)	-6.2	100.0*
COc1cccc(-c2nc(C3CCN(C(=O)c4ccc(Br)cc4)CC3)no2)c1	1.8	48.6
O=C(Nc1cccc(F)c1)N1CCCC2(C1)Nc1cccnc1NC2=NCc1ccccc1 (stereo unspecified)	-8.0	64.0*
COc1ccc(/C=C2/SC(=Nc3ccccc3Cl)NC2=O)cc1	-0.9	43.0
O=C(NCCCNCCCNC(=O)c1ccc(/C=N/O)nc1)c1ccc(/C=N/O)nc1	-2.6	+
O=C1CSC(c2cn(-c3ccccc3)nc2-c2cccnc2)N1Cc1ccccc1 (stereo unspecified)	-36.4	28.0
CC(C)NC(=O)c1ccccc1OCC1CCN(C(=O)c2cc(F)cc(F)c2)CC1	-0.2	0.1
O=C(Nc1nc2c(s1)CN(C(=O)Cc1ccc(F)cc1)CC2)NC1CCCC1	-3.5	2.6
CCCNC(=O)N1CCN(Cc2nc3cccnc3n2-c2ccc(OCC)cc2)CC1	-2.1	11.4
N#Cc1ccccc1N=Cc1cc2c(cc1[N+](=O)[O-])OCO2	-2.1	19.0
COc1cccc(N2CCN(C(=O)c3noc4c3CCCC4)CC2)c1	-3.2	1.3
COc1cccc(C2C3=C(CC(C)(C)CC3=O)Nc3nc(-c4cccc(Cl)c4)nn32)c1 (stereo unspecified)	-1.5	0.7
COc1ccc(C2=NN(C(=O)CN3CCCCC3)C(c3ccccc3F)C2)cc1 (stereo unspecified)	-7.5	69.1*
Cc1ccc(CNC(=O)C2CCCN(c3nccc4sccc34)C2)cc1 (stereo unspecified)	-6.7	-0.6
CCNc1cc(N2CCCC(CCC(=O)NCCN3CCN(C)CC3)C2)ncn1 (stereo unspecified)	-7.1	-7.5
O=C1CSC(c2cn(-c3ccccc3)nc2-c2ccc(Cl)cc2)N1Cc1cccnc1 (stereo unspecified)	-4.5	58.0*
Nc1ccc(C2Nc3ccccc3C3C=CCC32)cc1 (stereo unspecified)	-11.1	85.3*
CCOc1ccc(CN2CCc3nc(N4CCN(CC)CC4)ncc3C2)cc1OCC	-4.5	20.0
Nc1nonc1-c1nc2ccccc2n1Cc1nn[nH]n1	0.5	6.9
C#CCOc1ccc(/C=C2\C(=O)ON=C2C)cc1OC	-2.9	22.0
CC(=O)N(C)c1ccc(N=C2C(=O)Nc3cc(Br)c(C)cc32)cc1	-8.6	5.0
Cc1ccnc(NS(=O)(=O)c2ccc(Cl)cc2)c1	0.0	-1.2
Cc1nc(C2CCN(Cc3cccs3)CC2)n[nH]1	-3.5	-10.0
Cn1c2c(c(=O)n(C)c1=O)C(O)(c1ccc(Br)cc1)N=C1SC=CN1C2 (stereo unspecified)	/	36.7
O=C(NNC(=O)C(F)(F)Sc1ccccc1)c1ccsc1	53.7*	/
SMILES	Pf apPOL inh	mHTT-CaM PPI inh
CC(=O)Nc1ccccc1NS(=O)(=O)c1cccc([N+](=O)[O-])c1	1.6	-0.6
O=C(CS(=O)(=O)Cc1ccccc1)Nc1nc(-c2ccccn2)cs1	-73.7	87.4*
COC(=O)[C@H](C(C)C)N(CCCc1cn(Cc2ccc(C)cc2)nn1)S(=O)(=O)c1ccccc1Br	-1.4	92.9*
O=C(CSc1nnc(-c2ccco2)c(-c2ccco2)n1)Nc1ccc(Cl)cc1	0.9	99.0*
CC(=O)N1CCN(c2ccc(NC(=O)COc3ccc(Cl)cc3Cl)cc2)CC1	-16.1	50.4*
CCC(=O)N1c2ccc(S(=O)(=O)NC(C)(C)C)cc2CC1C (stereo unspecified)	5.0	-5.0
Cc1ccc(C(=O)N2CCC(CCNS(=O)(=O)c3cc(C)c(C)cc3C)CC2)cc1	2.0	44.6
COc1cccc(-c2nc(-c3ccsc3)c(-c3ccccc3)[nH]2)c1OC	-5.4	44.0
CC1=NN(c2ccc(F)cc2)C(=O)/C1=C/c1ccc(N(C)C)cc1	-2.4	10.0
CCC(=O)NC(c1ccccc1OC)c1cc([N+](=O)[O-])c2cccnc2c1O (stereo unspecified)	-3.9	100.0*
CCCC(=O)Nc1cc(-c2nc3cc(C)c(C)cc3o2)ccc1C	3.5	-2.4
CC(C)CNC(=O)N1CCCC1c1cc(C(C)C)no1 (stereo unspecified)	3.0	-12.2
O=C(O)C1CSC(=S)N1 (stereo unspecified)	5.0	-1.0

Assay outcomes as filed in PubChem.
